ADAM10 inh: ADAM10 inhibition, QFRET primary screen. recombinant ADAM10, EDANS/DABCYL FRET peptide cleavage, 3 h. inhibition, % at 7 µM. hit rate 0.62% among 370,000;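 active = inhibition above a per-campaign cutoff equal to the mean of compounds falling between control-based bounds plus 3 SD, cut at about 20% in these data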
HGIII-sPLA2 inh: Blocks human group III sPLA2 activity; Q9NZ20; QFRET BODIPY PC-A2 liposome hydrolysis, fluorescence; inhibition, % at 12.2 µM; hit rate 0.56% among 370,000; AID 743126;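 active = inhibition above mean plus 3 SD of compounds lying within the high and low control bounds, cut at about 19% in these data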
ADAM17 inh: ADAM17 inhibition, QFRET primary screen | P78536 | recombinant ADAM17, EDANS/DABCYL FRET peptide cleavage | inhibition, % at 6.95 µM | hit rate 0.83% among 370,000;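 active = inhibition above the mean of compounds lying between control limits plus 3 SD, set per campaign, cut at about 8.5% in these data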
Target sequence (P78536 215-824 limits assumed): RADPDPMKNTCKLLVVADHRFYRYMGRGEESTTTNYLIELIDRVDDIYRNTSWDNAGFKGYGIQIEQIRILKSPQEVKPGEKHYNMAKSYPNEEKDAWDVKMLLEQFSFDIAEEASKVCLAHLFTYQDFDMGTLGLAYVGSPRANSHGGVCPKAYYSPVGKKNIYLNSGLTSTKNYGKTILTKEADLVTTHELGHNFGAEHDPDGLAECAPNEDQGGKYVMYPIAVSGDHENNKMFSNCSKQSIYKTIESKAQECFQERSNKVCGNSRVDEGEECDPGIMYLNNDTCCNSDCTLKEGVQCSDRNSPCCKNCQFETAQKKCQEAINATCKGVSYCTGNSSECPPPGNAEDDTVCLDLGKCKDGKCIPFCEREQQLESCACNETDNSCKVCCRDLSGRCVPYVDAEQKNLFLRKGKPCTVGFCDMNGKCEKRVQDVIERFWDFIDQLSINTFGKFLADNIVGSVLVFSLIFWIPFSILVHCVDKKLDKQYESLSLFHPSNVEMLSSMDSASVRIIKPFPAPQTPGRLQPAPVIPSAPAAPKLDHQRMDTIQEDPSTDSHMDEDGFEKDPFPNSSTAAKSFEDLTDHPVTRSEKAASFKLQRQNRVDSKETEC
PLC-gamma1 inh: inhibitors of human phospholipase C gamma1; inhibition, % at 12.2 µM; purified PLC-gamma1, fluorogenic substrate, fluorescence; P19174; AID 720700; hit rate 0.84% among 370,000; in the data active = inhibition above about 9.5%
PLCb3 inh: inhibitors of human phospholipase C beta3 | Q01970 | Purified PLC-beta3, fluorogenic substrate, fluorescence | inhibition, % at 12.2 µM | hit rate 0.18% among 370,000 | AID 720704; in the data active = inhibition above about 11%
KLK7 zymogen act: activators of human kallikrein-7 zymogen. purified proKLK7, EDANS-DABCYL substrate fluorescence; 100% is mature enzyme control, 0% vehicle. activation, % at 7 µM. hit rate 0.9% among 370,000. AID 652039;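 active = activation above the mean of all tested compounds plus 3 SD, computed per campaign excluding outliers beyond control limits, cut at about 13% in these data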
ADAM10 ctr: counter-screen for ADAM17 exosite inhibitors: inhibitors of human ADAM10. shares compounds with ADAM17 inh. recombinant ADAM10, EDANS/DABCYL FRET peptide cleavage, 3 h. inhibition, % at 6.95 µM. hit rate 47% among 2,900. AID 743256;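 active = mean inhibition over the triplicate runs exceeds the activity threshold set in the earlier primary screen, cut at about 20% in these data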
ADAM17 confirm: confirmation of inhibitors of human ADAM17; recombinant ADAM17, EDANS/DABCYL QFRET peptide cleavage; hit rate 65% among 2,900; inhibition, % at 6.95 µM; shares compounds with ADAM17 inh; AID 743257;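 active = mean inhibition across replicates above the hit cutoff set in the primary screen, cut at about 8.5% in these data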
Of the large screens only hits and unclear results are named; the others gave an inactive call (follow-up assays come after a bar, where shown). In the library only some 3.4% were active in any assay of this set; here they are far more common.

CCc1nc(N2CCOCC2)c(C#N)c2c1CCCC2	none
COc1ccc(F)cc1S(=O)(=O)N1CCCN(S(=O)(=O)c2cc(F)ccc2OC)CC1	none
Cc1cc(-c2n[nH]c(=S)n2N=Cc2cc(Br)ccc2F)n[nH]1	none
Cc1ccc(C)c(N(CC(=O)Nc2ccccc2C(=O)NCc2ccco2)S(=O)(=O)c2ccccc2)c1	ADAM17 inh 9.6 | ADAM10 ctr 23 | ADAM17 confirm 16
CC(Oc1ccc(Cl)cc1)c1ccnn1S(=O)(=O)c1ccccc1 (configuration not stated)	ADAM17 inh 8.9 | ADAM10 ctr inactive | ADAM17 confirm 14.8
CCc1ccc(N2CC(C(=O)Nc3ccc(C)c(S(=O)(=O)N4CCOCC4)c3)CC2=O)cc1 (configuration not stated)	ADAM17 inh 9.8 | ADAM10 ctr inactive | ADAM17 confirm inactive
O=C(N/N=C/c1cc2c(cc1Br)OCO2)c1ccccn1	none
CC(C)(C)OC(=O)/C=C/[C@@H](CCCCl)Sc1ccc(C(C)(C)C)cc1	none
CCOc1ccc(N(CC(=O)NN=C2CCN(C)CC2)S(C)(=O)=O)cc1	ADAM17 inh 8.7 | ADAM10 ctr inactive | ADAM17 confirm inactive
Cn1c(SCC(=O)NCc2ccco2)nnc1-c1ccc(S(=O)(=O)N2CCOCC2)cc1	none
CC(=O)c1cc(-c2ccccc2)n(CC(=O)NCc2ccccc2)c1C	none
Cc1cccc(C)c1-n1nnnc1C(c1ccccc1)N1CCN(C/C=C/c2ccccc2)CC1 (configuration not stated)	ADAM17 inh 9.4 | ADAM10 ctr inactive | ADAM17 confirm 10
COc1ccc(S[C@]2(C(=O)N(C)C)CC(=O)N(c3ccccc3)[C@@H]2c2ccc(OC)cc2)cc1	none
O=C(NCc1cccnc1)c1ccc2c(c1)N(Cc1ccccc1)CCS2	none
C=CCc1cccc(C=NNC(=O)c2ccco2)c1O	none
COc1ccccc1NC(=O)Nc1nc(CC(=O)N2CCN(c3ccc(F)cc3)CC2)cs1	ADAM17 inh 9.8 | ADAM10 ctr 24 | ADAM17 confirm 16
CC(c1ccccc1)n1c(Cn2ncc3ccccc3c2=O)n[nH]c1=S (configuration not stated)	none
COc1ccccc1C1N(c2ccc(Cl)cc2)C(=O)C2CCCN21 (configuration not stated)	ADAM17 inh 9.8 | ADAM10 ctr inactive | ADAM17 confirm inactive
COC(=O)C1CN(Cc2cn(Cc3ccccc3)nn2)CCS(=O)(=O)N1Cc1ccc(OC)cc1 (configuration not stated)	none
COc1ccc(CCNS(=O)(=O)c2ccc(N3CCCC3=O)cc2)cc1	ADAM17 inh 11.6 | ADAM10 ctr inactive | ADAM17 confirm inactive
CC(C)=CCc1c2c(c3occ(-c4ccc(O)c(O)c4)c(=O)c3c1O)C=CC(C)(C)O2	ADAM17 inh 11.2 | ADAM10 ctr inactive | ADAM17 confirm inactive
CCN(CC)CCCn1c(=S)[nH]c2cc(Cl)ccc2c1=O	none
O=C(CSc1nnc(-c2ccccc2)n1-c1ccccc1)Nc1cccc2ccccc12	none
CCN(CC)C(=O)CSC(Nc1ccc(F)cc1)=C(C#N)C#N	none
COc1ccc(Nc2oc(COc3ccc(Cl)cc3)nc2C#N)cc1	ADAM10 inh 26, ADAM17 inh 13 | ADAM10 ctr 31 | ADAM17 confirm 18
CC1CCCCN1S(=O)(=O)c1ccc(S(=O)(=O)N(Cc2ccccc2)Cc2ccco2)cc1 (configuration not stated)	ADAM17 inh 16 | ADAM10 ctr 20 | ADAM17 confirm 12
Cc1ccc(CN2CCCCC(NC(=O)c3cccc([N+](=O)[O-])c3)C2=O)cc1 (configuration not stated)	none
C[C@H](NC(=O)c1nc[nH]c1C(=O)N[C@@H](Cc1ccccc1)C(=O)OCc1ccccc1)C(=O)OCc1ccccc1	ADAM17 inh 11 | ADAM10 ctr 33 | ADAM17 confirm 19
Cc1cc(Cl)ccc1OCC(=O)N1CCCCC1	none
Cc1cc(S(=O)(=O)N2CCC3(CC2)OCCN3S(=O)(=O)c2cccs2)ccc1F	ADAM17 inh 12 | ADAM10 ctr inactive | ADAM17 confirm 9.2
NC(Cc1ccc(F)cc1)c1csc(NC(=O)NC(c2ccccc2)c2ccccc2)n1 (configuration not stated)	ADAM17 inh 8.8 | ADAM10 ctr 20 | ADAM17 confirm 9.3
CC(=O)NC(Cc1ccccc1)P(=O)(O)O (configuration not stated)	none
CCCCOCCCNC(=O)C[C@H]1C[C@@]2(C(=O)OC)C(=C[C@H](C(C)(C)C)O[C@@H]2C)N(Cc2ccco2)C1=O	none
CCOC(=O)C1=C(C)Nc2ccccc2N/C1=N\S(=O)(=O)c1ccc(Cl)cc1	ADAM17 inh 12 | ADAM10 ctr inactive | ADAM17 confirm inactive
O=C(NC1CCCCN(Cc2cccc(Cl)c2)C1=O)c1ccc(COc2ccccc2)cc1 (configuration not stated)	ADAM17 inh 10.5 | ADAM10 ctr inactive | ADAM17 confirm 11.4
CCOC(=O)C1=C(c2ccccc2)NC(=O)NC1c1cc(Br)c(O)c(OC)c1 (configuration not stated)	ADAM17 inh 10.3 | ADAM10 ctr inactive | ADAM17 confirm inactive
Cc1ccc[n+](CC(=O)Nc2cc(C(F)(F)F)ccc2Cl)c1	none
CC(C)=CCc1c2c(c3occ(-c4ccc(O)cc4)c(=O)c3c1O)C=CC(C)(C)O2	ADAM17 inh 9.5 | ADAM10 ctr 21.3 | ADAM17 confirm 15.2
CC1=C(C(=O)N2CCOCC2)CC(CC(=O)NCc2cccc3ccccc23)C(=O)N1Cc1ccc(C(C)(C)C)cc1 (configuration not stated)	ADAM17 inh 9.0 | ADAM10 ctr inactive | ADAM17 confirm inactive
Cc1ccc(Sc2ccc(/C=C3/C(=O)NN(c4ccccc4)C3=O)o2)cc1	ADAM17 inh 8.8 | ADAM10 ctr inactive | ADAM17 confirm inactive
CCOC(=O)N1CCC(n2c(SCC(=O)Nc3ccccc3OC)nc3ccccc3c2=O)CC1	ADAM17 inh 10 | ADAM10 ctr 29 | ADAM17 confirm 16
COc1cc(CNC(=O)c2cccc(COc3ccc(Cl)cc3)c2)cc(OC)c1	ADAM17 inh 8.7 | ADAM10 ctr 24 | ADAM17 confirm 11
N#Cc1c(N)n(-c2ccc(N)cc2)c2nc3ccccc3nc12	none
CC(C)(C)OC(=O)NC(Cc1ccccc1)C1CC(C#N)C(=O)O1 (configuration not stated)	none (no result: KLK7 zymogen act)
